Among all 48,000 compounds or so, about 13,000 (27%) showed an effect of 50% or more. The list shows a part of the results.
Test system: Wolbachia pipientis
Assay: Anti-Wolbachia Cell-Based Screen
Assay type: functional
Design: scale not given: in the data most compounds retested in dose-response had high values
Conditions: 5 µM

| Compound | Percent Effect |
| --- | --- |
| c1ccc(-n2cc(CNC3CCc4ncnn4C3)cn2)cc1 (stereo unspecified) | 107.7% |
| O=C(O)C(c1ccc2c(c1)OCO2)N1CCC(O)(c2cccnc2)CC1 (stereo unspecified) | -24.46% |
| COCCN1C[C@H]2CC[C@@H]1CN(C(=O)CCc1c(C)nn(C)c1C)C2 | 8.536% |
| Cc1nc(CN2CCN(c3ccc(Cl)cn3)CC2)no1 | 102.8% |
| COc1cc(C)nc(N2CCN(C(=O)CCc3cccs3)CC2)n1 | -2.18% |
| CCOc1ccc(S(=O)(=O)NCCCc2ccc(N(C)C)cc2)cc1C | 28.94% |
| CCn1ncnc1CN1CCc2[nH]cnc2C1c1ccccn1 (stereo unspecified) | -9.23% |
| Cc1cnn(CC2CCCN2Cc2cc(=O)n3cccc(C)c3n2)c1 (stereo unspecified) | 6.367% |
| O=C(NCCCn1cccn1)C1CCC(=O)N(CC2CCCCC2)C1 (stereo unspecified) | -8.272% |
| COc1c(CNC2CCCc3ccccc32)c(C(C)C)nn1C (stereo unspecified) | -2.774% |
| CC(C)CN1C(=O)CO[C@@H]2CN(C(=O)CC(F)(F)F)C[C@H]21 | -4.787% |
| Cc1ncsc1CCC(=O)N1CCCC[C@H](N(C)C)C1 | 4.231% |
| CN(C)Cc1nc2c(o1)CN(C(=O)c1ccncc1F)C2 | -6.758% |
| Clc1ccccc1-c1nc(CNCCn2cccn2)cs1 | -5.873% |
| CC(C)c1n[nH]c(C2CN(CCc3cccs3)CCO2)n1 (stereo unspecified) | 96.38% |
| Cc1ccc(CN2CC[C@H]3CO[C@H](CN(C)C)[C@H]3C2)o1 | -4.083% |
| COCCOCC(=O)N1CCC(c2ccccc2F)C1 (stereo unspecified) | 5.027% |
| Cc1cc(Br)ccc1C(=O)N(C)CCNS(C)(=O)=O | -13.91% |
| Cn1nc(C2CN(C(=O)c3ccncc3)C2)c2nccnc21 | 104.9% |
| COc1ccc(C2(CNC(C)c3nnc(C)o3)CCCCC2)cc1 (stereo unspecified) | -5.469% |
| COCCNC(=O)CSCc1nc(O)c2cc(C(C)C)sc2n1 | -3.697% |
| Cc1nc(C)n(C2CCCN(C(=O)c3cccnc3NC(C)C)C2)n1 (stereo unspecified) | -8.043% |
| Cc1ccc(C(=O)N2CCCC2c2nnc3n2CCCCC3)o1 (stereo unspecified) | -4.034% |
| O=c1cc(CNS(=O)(=O)C2CC2)nc2n1CCCNC2 | 10.88% |

| Compound | Percent Effect |
| --- | --- |
| Cn1cc(CNC[C@H]2Cn3ccnc3CO2)c2ccccc21 | -9.127% |
| CS(=O)(=O)c1snnc1C1CCN(Cc2ccncc2)CC1 | -7.486% |
| COCc1cccc(CNCc2c(C)nn(C)c2N2CCOCC2)c1 | 117.6% |
| Cc1cccc(CNC2CCCc3c2cnn3C)c1.Cl (stereo unspecified) | 0.5584% |
| COCc1ncn2c1CN(C(=O)c1ccc[nH]1)CC2 | 111% |
| COCCN(Cc1coc(-c2ccc(OC)cc2)n1)C1CC1 | 2.104% |
| CN(C)c1nc(N2CCCC2)nc2c1CCN(C(=O)c1ccco1)CC2.O=C(O)C(F)(F)F.O=C(O)C(F)(F)F | 15.95% |
| CC(CO)CSc1ncnc2[nH]ncc12 (stereo unspecified) | 8.493% |
| CCOCC(=O)N1C[C@@H]2COC[C@]2(c2nc(C)no2)C1 | 107.1% |
| Cc1nnc(NCc2ccc(Br)cc2)o1 | -15.89% |
| CCn1nc2c(cc1=O)CN(Cc1nc(-c3ccccn3)no1)CC2 | -6.264% |
| COc1ccc(NC(=O)NC(C)c2nc[nH]n2)cc1Cl (stereo unspecified) | -12.73% |
| O=C(NCCNC(=O)N1CCC(c2ccccc2)C1)C1CC1 (stereo unspecified) | -9.135% |
| Cn1ccc(C(=O)NC2CCC23CCN(Cc2ccc(F)cc2)CC3)c1.O=C(O)C(F)(F)F (stereo unspecified) | 104.6% |
| COc1ccc(C(C(=O)O)N2CCCN(C3CCCCC3)CC2)cn1 (stereo unspecified) | 6.723% |
| O=C(NCC1CCOCC1)[C@@H]1CC[C@@H]2[C@@H](CCN2Cc2ccncc2)O1.O=C(O)C(F)(F)F.O=C(O)C(F)(F)F | 108.2% |
| CN(C)C(=O)COC1COC2(CCN(c3ncccn3)CC2)C1 (stereo unspecified) | 5.74% |
| COCCNC(=O)C1CN(Cc2cccc(C)n2)Cc2ccnn2C1.O=C(O)C(F)(F)F.O=C(O)C(F)(F)F (stereo unspecified) | 6.488% |
| Cc1cc2c(=O)n3c(nc2s1)CCN(Cc1[nH]cnc1C)CC3.Cl | 117% |
| Cc1nnc(NCCc2coc(-c3ccc(F)cc3)n2)c(C#N)c1C | 5.844% |
| NC(=O)C(Cc1ccccc1)NS(=O)(=O)Cc1ccccc1F (stereo unspecified) | -4.164% |
| O=S(=O)(CC1CCCCC1)NCc1ccnc(O)c1 | -10.25% |
| Cc1ccccc1CN1CCC(CNc2ncnc3c2CCNCC3)C1 (stereo unspecified) | 119.4% |
| CN(C)c1cc(C(=O)N2CCN(S(C)(=O)=O)CC2)ccn1 | -8.698% |

| Compound | Percent Effect |
| --- | --- |
| O=C(CN1CCOC(CNc2cccnn2)C1)N1CCCCC1 (stereo unspecified) | 113.9% |
| O=C(c1ccc2cccc(F)c2n1)N1CCN(CCn2cccc2)CC1 | 4.444% |
| Cc1nnc2ccc(N3CCC4(CCOC4)C3)nn12 (stereo unspecified) | -16.97% |
| CCCc1nccn1-c1ccncc1 | 13.78% |
| c1nc2c(c(C3CC3)n1)CCN(Cc1ccoc1)CC2 | -6.028% |
| C[C@@H]1CN(CC(C)(C)N2CCOCC2)C[C@@]1(O)C1CC1 | 17.03% |
| CN1CCN(Cc2cn3c(n2)CN(C(=O)N2CCCC2)CC3)CC1 | -9.344% |
| COc1ccc(CNCC2CCN(CCO)CC2)cc1F | -13.55% |
| Cc1nc[nH]c1CN1CCOC(c2ccc(Cl)c(Cl)c2)C1 (stereo unspecified) | 1.288% |
| Cc1csc([C@H]2C[C@@H]3CCN(Cc4cnn(C)c4)C[C@H]3O2)n1 | 5.32% |
| COCCn1ccc2cc(NC(=O)COC)ccc21 | 1.286% |
| CCc1n[nH]c(C2CN(Cc3nnc(C4CC4)n3C)CCO2)n1 (stereo unspecified) | -1.784% |
| CC(C)CCCNC(=O)Nc1ccc(Cl)c(C(N)=O)c1 | 118.7% |
| COc1ccc(CN2CC[C@H](c3nc4cccc(C(N)=O)c4[nH]3)C2)cc1 | -8.435% |
| CCOCC1CN(Cc2csc(C)n2)Cc2nccn2C1.O=C(O)C(F)(F)F (stereo unspecified) | -4.835% |
| COCCN(Cc1ccc(F)cc1Cl)C(=O)c1ccc(=O)[nH]n1 | -1.923% |
| CC(C)(C)C(=O)N1CCC(c2nc(O)cc(-c3ccncc3)n2)CC1 | 112.4% |
| CC(=O)N1CCO[C@@H]2CN(C(=O)NCc3ccccc3)CC[C@@H]2C1 | 88.95% |
| CC(C)(C)c1cc(=O)n2c(n1)SCC(C(=O)NCc1ccco1)C2 (stereo unspecified) | 102.3% |
| O=C(O)C(F)(F)F.O=C([C@H]1COC[C@H]2CN(CC3CCCC3)C[C@H]21)N1CCOCC1 | -19.66% |
| CN1CC(C(=O)NCCOc2ccc3c(c2)OCO3)CC1=O (stereo unspecified) | 106.4% |
| CCNC(=O)NC(=O)C(C)Nc1ccccc1OCCOC (stereo unspecified) | 1.487% |
| COc1ccc(-c2cnc(NC(C)=O)[nH]2)cc1 | -6.695% |
| COC(=O)N1CCC(NC(=O)CC(C)CCc2ccccc2)CC1 (stereo unspecified) | 12.69% |

| Compound | Percent Effect |
| --- | --- |
| OC1(CNc2cc(C(F)(F)F)nc3ccccc23)CCOCC1 | 28.2% |
| CS(=O)(=O)N1CCCC(Cc2cncc(-c3ccccc3C(=O)O)n2)C1 (stereo unspecified) | 106.5% |
| COc1cc(CC(O)CO)c(OC)c2c1OCO2 (stereo unspecified) | 13.41% |
| CC(C)CCn1nc2ccc(S(=O)(=O)N3CCOCC3)cn2c1=O | 120.3% |
| CN1CCC(NC(=O)c2cc(F)cc(Cl)c2O)C1=O (stereo unspecified) | 115.3% |
| Clc1cccc(-c2cccc(N3CCC(NC4CCOCC4)CC3)c2)c1 | 91.89% |
| CC(O)CN1CCN(C(=O)CN(C)c2ccc(Cl)cn2)CC1 (stereo unspecified) | -12.66% |
| Cc1nnc(N2CCC(NS(C)(=O)=O)CC2)c(C#N)c1C | 4.066% |
| COc1ccccc1CNC(C)c1cnc2cc(C)nn2c1C (stereo unspecified) | -25.88% |
| CCc1[nH]c2c(CNc3cc(C)nc(NC)n3)cc(C)cc2c1C | 7.086% |
| Cc1cnc(N2CCC3(CC2)CN(c2ccsc2)C(=O)CO3)nc1.O=C(O)C(F)(F)F | 15.19% |
| CC1CN(C)CCN1C(=O)c1ccc(-n2cnnc2)cc1 (stereo unspecified) | -8.678% |
| COCCN1C(=O)[C@H]2CC[C@@H]1CN(c1nccc(C)n1)C2 | 1.615% |
| O=C1C=CC=N/C1=C(/O)NCCNS(=O)(=O)N1CCCCCC1 | -2.703% |
| Cn1c(=O)[nH]c2cc(C(=O)OCCCn3ccccc3=O)ccc21 | -6.987% |
| Cc1ccc(-c2cnnc(NCC3(N4CCOCC4)CCCC3)n2)o1 | 10.34% |
| Cc1nc(CNCc2ccc(N3CCN(C)CC3)nc2)cs1 | -1.26% |
| Cc1nc(N2CCOCC2)nc2c1CN(CC(=O)N(C)C)CC2 | -19.6% |
| COc1cccc(CN2CCC3(CCN(c4ncc(F)cn4)CC3)C2)c1.O=C(O)C(F)(F)F | -1.729% |
| CNC(=O)C1CCCN(C(=O)c2ccccc2-n2cc(CN)cn2)C1 (stereo unspecified) | 111.9% |
| Cc1ccc2c(c1)OC(C)CN2C(=O)c1c[nH]c(C)cc1=O (stereo unspecified) | 100.7% |
| CN(Cc1ccsc1)C(=O)CN1CCCCC1Cn1cccn1 (stereo unspecified) | -3.818% |
| CCCn1cnnc1CNC(=O)CC1C(=O)NCCN1CC(C)(C)C (stereo unspecified) | 2.919% |
| CN(C)CCCn1ccc(-c2cccc(-c3ccccn3)c2)n1 | -1.271% |

Reference: ChEMBL document CHEMBL3988442, “University of Dundee, Small-Polar-MMV Screening Library” (2021)
